Reference: PubChem BioAssay

Tests used:
[1] = system: Botulinum neurotoxin type F light chain protease (Clostridium botulinum); assay: Clostridium botulinum type F light chain protease inhibitors, microsphere substrate cleavage, validation (AID 588459); conditions: multiplex microsphere protease substrate cleavage assay, flow cytometry; at 10 µM; active compounds read high
[2] = target: Botulinum neurotoxin type A (Clostridium botulinum) (UniProt P0DPI0); assay: BoNT/A light chain protease inhibitors, biochemical, multiplex microsphere flow cytometry, validation set (AID 588460); conditions: at 10 µM, active compounds read high
Chain of Botulinum neurotoxin type A (Clostridium botulinum) (P0DPI0 whole entry, looked up): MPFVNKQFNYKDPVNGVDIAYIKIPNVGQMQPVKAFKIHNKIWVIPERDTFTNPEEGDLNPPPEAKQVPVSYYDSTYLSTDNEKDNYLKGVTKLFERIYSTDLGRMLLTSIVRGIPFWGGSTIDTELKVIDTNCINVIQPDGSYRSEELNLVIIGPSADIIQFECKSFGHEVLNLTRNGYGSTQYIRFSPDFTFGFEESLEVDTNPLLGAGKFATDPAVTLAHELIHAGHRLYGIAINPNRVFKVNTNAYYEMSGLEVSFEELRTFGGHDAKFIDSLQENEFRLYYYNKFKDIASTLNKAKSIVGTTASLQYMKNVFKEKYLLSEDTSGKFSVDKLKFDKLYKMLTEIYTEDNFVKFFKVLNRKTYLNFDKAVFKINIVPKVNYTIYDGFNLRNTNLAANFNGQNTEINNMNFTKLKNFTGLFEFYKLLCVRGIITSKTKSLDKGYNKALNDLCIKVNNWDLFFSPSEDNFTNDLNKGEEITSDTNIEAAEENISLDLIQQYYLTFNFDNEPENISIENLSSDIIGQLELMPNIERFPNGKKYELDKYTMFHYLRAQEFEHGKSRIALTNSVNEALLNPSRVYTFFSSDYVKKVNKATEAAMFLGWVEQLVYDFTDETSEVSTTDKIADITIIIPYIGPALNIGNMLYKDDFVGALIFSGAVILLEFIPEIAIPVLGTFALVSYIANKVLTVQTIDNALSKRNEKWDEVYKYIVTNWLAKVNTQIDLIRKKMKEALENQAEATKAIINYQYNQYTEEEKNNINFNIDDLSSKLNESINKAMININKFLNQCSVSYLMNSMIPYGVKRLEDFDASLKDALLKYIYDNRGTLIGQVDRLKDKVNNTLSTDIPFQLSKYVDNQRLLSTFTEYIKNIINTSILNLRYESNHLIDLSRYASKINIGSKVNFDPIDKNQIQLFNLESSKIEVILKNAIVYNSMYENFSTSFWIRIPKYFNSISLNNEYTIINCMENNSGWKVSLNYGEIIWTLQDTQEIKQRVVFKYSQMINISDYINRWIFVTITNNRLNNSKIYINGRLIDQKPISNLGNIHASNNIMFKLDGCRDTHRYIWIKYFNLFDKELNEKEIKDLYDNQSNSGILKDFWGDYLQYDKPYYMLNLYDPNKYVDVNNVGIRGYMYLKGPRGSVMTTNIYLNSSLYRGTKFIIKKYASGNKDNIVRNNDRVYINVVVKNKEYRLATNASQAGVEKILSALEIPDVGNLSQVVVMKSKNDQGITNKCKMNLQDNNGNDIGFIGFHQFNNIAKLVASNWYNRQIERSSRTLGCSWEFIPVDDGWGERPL

[3] = target: Lethal factor (Bacillus anthracis) (UniProt P15917); assay: Bacillus anthracis lethal factor inhibition, microsphere flow cytometry protease assay, validation at 10 µM (AID 588461); conditions: multiplex microsphere protease cleavage assay, active compounds read high
Chain of Lethal factor (Bacillus anthracis) (P15917 whole entry, looked up): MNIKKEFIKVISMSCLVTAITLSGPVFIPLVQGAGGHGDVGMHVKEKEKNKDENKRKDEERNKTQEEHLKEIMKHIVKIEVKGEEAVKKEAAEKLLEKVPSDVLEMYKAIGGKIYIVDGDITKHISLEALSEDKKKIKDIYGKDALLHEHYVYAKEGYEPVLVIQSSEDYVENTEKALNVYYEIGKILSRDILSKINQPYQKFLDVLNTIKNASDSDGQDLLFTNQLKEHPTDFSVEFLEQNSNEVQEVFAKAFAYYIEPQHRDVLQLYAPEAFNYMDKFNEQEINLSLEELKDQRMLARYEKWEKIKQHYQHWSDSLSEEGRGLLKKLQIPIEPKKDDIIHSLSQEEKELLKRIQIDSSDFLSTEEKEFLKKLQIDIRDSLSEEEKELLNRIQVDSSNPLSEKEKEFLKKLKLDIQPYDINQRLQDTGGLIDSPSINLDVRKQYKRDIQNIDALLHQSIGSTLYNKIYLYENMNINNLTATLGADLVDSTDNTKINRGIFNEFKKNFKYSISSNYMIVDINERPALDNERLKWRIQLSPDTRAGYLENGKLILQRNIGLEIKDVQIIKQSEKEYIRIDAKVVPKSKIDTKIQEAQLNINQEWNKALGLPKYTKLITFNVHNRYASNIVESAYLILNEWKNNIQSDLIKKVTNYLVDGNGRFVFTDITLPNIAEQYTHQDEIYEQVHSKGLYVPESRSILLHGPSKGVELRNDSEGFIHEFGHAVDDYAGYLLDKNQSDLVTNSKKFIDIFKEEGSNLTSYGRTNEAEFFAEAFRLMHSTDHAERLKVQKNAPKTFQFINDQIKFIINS

Measured: inhibition

C#C[C@]1(O)CC[C@H]2[C@@H]3CCc4cc(OC)ccc4[C@H]3CC[C@@]21C
inactive: [1] 0.9% | [2] 0.4% | [3] -5.2%

O=C(CN1C(=O)C2CCc3[nH]c4ccccc4c3C2C1=O)N1CCCC1 (stereo not drawn)
inactive: [1] 0.5% | [2] 1.1% | [3] 4.3%

CC(=O)N1CC23C=CC(CC2CC12CCCCCC2)O3 (stereo not drawn)
inactive: [1] 1.3% | [2] -1.4% | [3] 1.3%

COc1ccc2cc([C@H](C)C(=O)O)ccc2c1
inactive: [1] 0.3% | [2] -0.1% | [3] -2.6%

Cc1ccc(S(=O)(=O)NC(C(=O)Oc2ccc3c(C(F)(F)F)cc(=O)oc3c2)c2ccccc2)cc1 (stereo not drawn)
inactive: [1] 1.6% | [2] 1.4% | [3] -1.3%

O=C(CCC(=O)c1cccs1)c1cccs1
inactive: [1] 3.2% | [2] -1.4% | [3] -3.3%

Cc1ccc(/C=N/Nc2nc(C(C)(C)C)cs2)o1
inactive: [1] -1% | [2] -0.3% | [3] -6.6%

CCC12CN3CC(CC)(CN(C1)C31C(=O)N(C)c3ccc(C)cc31)C2=O (stereo not drawn)
inactive: [1] -1.6% | [2] 0.1% | [3] -7.3%

CC(C)c1cc(=O)oc2c3c4c(cc12)CCCN4CCC3
inactive: [1] 4.4% | [2] 2% | [3] -13.8%

O=C(Nc1ncc2c(n1)CC(c1ccco1)CC2=O)c1ccco1 (stereo not drawn)
inactive: [1] -2.6% | [2] -3.2% | [3] -10.4%

CCN(CC)CCNC(=O)c1cc(Cl)c(N)cc1OC
inactive: [1] -1.3% | [2] -0.2% | [3] 0%
